# Results as given in PMC12820563, “FoxP3 forms a head-to-head dimer in vivo and stabilizes its multimerization on adjacent microsatellites”.
# In all, about 16,000 sequences were measured (“rpm ratio (pull-down/input)”: median about 0.5, highest 2% from about 5.5 on). For the sample, the highest values were picked, then their nearest neighbours and some sequences at random.
# Target: T1, MBP-FoxP3dN (Mus musculus, UniProt Q99JB6 188-423)
# T1 sequence: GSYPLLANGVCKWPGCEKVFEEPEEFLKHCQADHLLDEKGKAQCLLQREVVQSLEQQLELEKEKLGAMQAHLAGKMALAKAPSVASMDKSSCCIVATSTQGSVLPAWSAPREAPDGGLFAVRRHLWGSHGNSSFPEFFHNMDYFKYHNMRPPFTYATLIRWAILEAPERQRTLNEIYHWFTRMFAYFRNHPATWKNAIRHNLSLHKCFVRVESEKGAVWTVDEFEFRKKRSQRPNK
# Assay: PD-seq (MBP pull-down with sequencing); 20 mM Tris-HCl pH 7.5, 100 mM NaCl, 1.5 mM MgCl2, 0.4 uM protein, 0.1 uM dsDNA library, 30 min, room temperature, amylose pull-down; high values mean tight binding
# Details: protein: recombinant; tags: His6-MBP; chain copies: 2; dsDNA, one strand shown
# Summary of the method: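 Amylose resin was used to capture complexes formed during 30 min at room temperature in Tris pH 7.5 buffer with NaCl and MgCl2 between 0.4 µM His6-MBP-tagged mouse FoxP3 or FoxP1 fragment lacking the N-terminus, expressed in E. coli, and 0.1 µM Klenow-filled double-stranded degenerate DNA library. After three washes, the DNA was released with proteinase K, barcoded by PCR and sequenced on Illumina. Binding is pooled-replicate reads-per-million enrichment, pull-down over input.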
row,Sequence,binding signal
1,GATGATTGTTCTCCCAGCTGATGAATTCTCTACTTCGAGTAAACAAATTTTCCTAATCTTTCTGTTCAAGCGCCATCTAC,0.233 RPM ratio (pull-down/input)
2,GATGATTGTTCTCCCAGCTGATGAATTGGTAGCCTCGAGTAAACAAATTTTCCTAATCTTTCTGTTCAAGCGCCATCTAC,0.924 RPM ratio (pull-down/input)
3,GATGATTGTTCTCCCAGCTGATGAATTCGAGATATCGAGTAAACAAATTTTCCTAATCTTTCTGTTCAAGCGCCATCTAC,0.404 RPM ratio (pull-down/input)
4,GATGATTGTTCTCCCAGCTGATGAATTCAGTAACTCGAGTAAACAAATTTTCCTAATCTTTCTGTTCAAGCGCCATCTAC,1.34 RPM ratio (pull-down/input)
5,GATGATTGTTCTCCCAGCTGATGAATTATCCCACTCGAGTAAACAAATTTTCCTAATCTTTCTGTTCAAGCGCCATCTAC,0.322 RPM ratio (pull-down/input)
6,GATGATTGTTCTCCCAGCTGATGAATTTTGCCTCTCGAGTAAACAAATTTTCCTAATCTTTCTGTTCAAGCGCCATCTAC,5.78 RPM ratio (pull-down/input)
7,GATGATTGTTCTCCCAGCTGATGAATTCGGCAAGTCGAGTAAACAAATTTTCCTAATCTTTCTGTTCAAGCGCCATCTAC,1.34 RPM ratio (pull-down/input)
8,GATGATTGTTCTCCCAGCTGATGAATTTTATTGATCGAGTAAACAAATTTTCCTAATCTTTCTGTTCAAGCGCCATCTAC,5.5 RPM ratio (pull-down/input)
9,GATGATTGTTCTCCCAGCTGATGAATTATGCGCCTCGAGTAAACAAATTTTCCTAATCTTTCTGTTCAAGCGCCATCTAC,2.82 RPM ratio (pull-down/input)
10,GATGATTGTTCTCCCAGCTGATGAATTACTGTTCTCGAGTAAACAAATTTTCCTAATCTTTCTGTTCAAGCGCCATCTAC,0.662 RPM ratio (pull-down/input)
11,GATGATTGTTCTCCCAGCTGATGAATTATTCCTATCGAGTAAACAAATTTTCCTAATCTTTCTGTTCAAGCGCCATCTAC,0.365 RPM ratio (pull-down/input)
12,GATGATTGTTCTCCCAGCTGATGAATTTTGTTGCTCGAGTAAACAAATTTTCCTAATCTTTCTGTTCAAGCGCCATCTAC,5.63 RPM ratio (pull-down/input)
13,GATGATTGTTCTCCCAGCTGATGAATTCATGCATTCGAGTAAACAAATTTTCCTAATCTTTCTGTTCAAGCGCCATCTAC,5.77 RPM ratio (pull-down/input)
14,GATGATTGTTCTCCCAGCTGATGAATTTGCATCCTCGAGTAAACAAATTTTCCTAATCTTTCTGTTCAAGCGCCATCTAC,7.55 RPM ratio (pull-down/input)
15,GATGATTGTTCTCCCAGCTGATGAATTATGTTTTTCGAGTAAACAAATTTTCCTAATCTTTCTGTTCAAGCGCCATCTAC,6.33 RPM ratio (pull-down/input)
16,GATGATTGTTCTCCCAGCTGATGAATTTGACGAGTCGAGTAAACAAATTTTCCTAATCTTTCTGTTCAAGCGCCATCTAC,0.235 RPM ratio (pull-down/input)
17,GATGATTGTTCTCCCAGCTGATGAATTGTCGTGTTCGAGTAAACAAATTTTCCTAATCTTTCTGTTCAAGCGCCATCTAC,0.915 RPM ratio (pull-down/input)

row,Sequence,binding signal
1,GATGATTGTTCTCCCAGCTGATGAATTCATTGAATCGAGTAAACAAATTTTCCTAATCTTTCTGTTCAAGCGCCATCTAC,0.267 RPM ratio (pull-down/input)
2,GATGATTGTTCTCCCAGCTGATGAATTGTTTGCCTCGAGTAAACAAATTTTCCTAATCTTTCTGTTCAAGCGCCATCTAC,5.67 RPM ratio (pull-down/input)
3,GATGATTGTTCTCCCAGCTGATGAATTAGGTCCTTCGAGTAAACAAATTTTCCTAATCTTTCTGTTCAAGCGCCATCTAC,0.354 RPM ratio (pull-down/input)
4,GATGATTGTTCTCCCAGCTGATGAATTTGCCCATTCGAGTAAACAAATTTTCCTAATCTTTCTGTTCAAGCGCCATCTAC,0.615 RPM ratio (pull-down/input)
5,GATGATTGTTCTCCCAGCTGATGAATTAGATAGCTCGAGTAAACAAATTTTCCTAATCTTTCTGTTCAAGCGCCATCTAC,0.537 RPM ratio (pull-down/input)
6,GATGATTGTTCTCCCAGCTGATGAATTTGCCATCTCGAGTAAACAAATTTTCCTAATCTTTCTGTTCAAGCGCCATCTAC,2.56 RPM ratio (pull-down/input)
7,GATGATTGTTCTCCCAGCTGATGAATTTCTAATCTCGAGTAAACAAATTTTCCTAATCTTTCTGTTCAAGCGCCATCTAC,0.288 RPM ratio (pull-down/input)
8,GATGATTGTTCTCCCAGCTGATGAATTCAACACCTCGAGTAAACAAATTTTCCTAATCTTTCTGTTCAAGCGCCATCTAC,0.553 RPM ratio (pull-down/input)
9,GATGATTGTTCTCCCAGCTGATGAATTTAAGCATTCGAGTAAACAAATTTTCCTAATCTTTCTGTTCAAGCGCCATCTAC,5.65 RPM ratio (pull-down/input)
10,GATGATTGTTCTCCCAGCTGATGAATTCTTTTGATCGAGTAAACAAATTTTCCTAATCTTTCTGTTCAAGCGCCATCTAC,0.285 RPM ratio (pull-down/input)
11,GATGATTGTTCTCCCAGCTGATGAATTTCCGGTATCGAGTAAACAAATTTTCCTAATCTTTCTGTTCAAGCGCCATCTAC,0.44 RPM ratio (pull-down/input)
12,GATGATTGTTCTCCCAGCTGATGAATTTAGTTGCTCGAGTAAACAAATTTTCCTAATCTTTCTGTTCAAGCGCCATCTAC,2.92 RPM ratio (pull-down/input)
13,GATGATTGTTCTCCCAGCTGATGAATTGCCTCTCTCGAGTAAACAAATTTTCCTAATCTTTCTGTTCAAGCGCCATCTAC,1.04 RPM ratio (pull-down/input)
14,GATGATTGTTCTCCCAGCTGATGAATTGGCTGAATCGAGTAAACAAATTTTCCTAATCTTTCTGTTCAAGCGCCATCTAC,0.239 RPM ratio (pull-down/input)
15,GATGATTGTTCTCCCAGCTGATGAATTACTTCTATCGAGTAAACAAATTTTCCTAATCTTTCTGTTCAAGCGCCATCTAC,0.347 RPM ratio (pull-down/input)
16,GATGATTGTTCTCCCAGCTGATGAATTTTAGGCCTCGAGTAAACAAATTTTCCTAATCTTTCTGTTCAAGCGCCATCTAC,0.444 RPM ratio (pull-down/input)
